Measured values from PubChem BioAssay (Tox21).
Records with an inconclusive call do not appear. Calls of active or inactive are those of the source. Unless noted, calls come from the whole dose curve; as a rule, active = well fitted curve in the direction sought with a large enough effect in the repeat runs; inconclusive = weak or mixed curves; inactive = no such curve, though single readings can be large; an effect the other way counts as inactive or inconclusive.

Experiments:
[1] = qHTS assay to identify small molecule antagonists of the estrogen related receptor (ERR) signaling pathway from Tox21 library - cell viability counter screen (AID 1224834); note: nearly all actives have a fitted effect of over 30% in size
Procedure, shortened: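 Compounds in DMSO were pinned onto ERR cells that had been incubated for 6 h, and the plates were held at 37 C for 17.5 h. CellTiter-Fluor reagent was then added and fluorescence was measured after 30 min.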

[2] = target: Luciferin 4-monooxygenase (Photinus pyralis) (UniProt P08659); assay: qHTS assay to identify small molecule inhibitors of firefly luciferase (AID 1224835); note: series mostly up to about 120 µM; nearly all actives have a fitted effect of over 25% in size
Sequence of Luciferin 4-monooxygenase (Photinus pyralis) (P08659 whole entry, looked up): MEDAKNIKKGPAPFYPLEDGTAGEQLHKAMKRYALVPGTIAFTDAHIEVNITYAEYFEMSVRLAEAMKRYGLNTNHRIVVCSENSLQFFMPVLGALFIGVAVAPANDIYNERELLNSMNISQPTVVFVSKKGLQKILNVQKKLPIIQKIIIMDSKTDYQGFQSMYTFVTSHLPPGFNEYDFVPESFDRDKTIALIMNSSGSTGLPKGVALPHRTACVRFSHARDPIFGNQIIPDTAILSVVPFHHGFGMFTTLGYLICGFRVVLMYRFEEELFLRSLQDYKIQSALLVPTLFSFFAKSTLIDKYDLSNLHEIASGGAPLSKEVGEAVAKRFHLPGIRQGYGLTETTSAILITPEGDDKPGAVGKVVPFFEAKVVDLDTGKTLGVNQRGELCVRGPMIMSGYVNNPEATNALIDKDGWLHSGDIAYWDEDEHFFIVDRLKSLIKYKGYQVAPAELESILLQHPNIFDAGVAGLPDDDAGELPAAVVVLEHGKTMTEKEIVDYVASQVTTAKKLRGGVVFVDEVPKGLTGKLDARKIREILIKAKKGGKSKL
Procedure, shortened: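 Biochemical qHTS: compounds run as interplate titrations against purified firefly enzyme, with D-luciferin and ATP each at its KM concentration. Light output recorded by CCD imaging.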

[3] = qHTS assay to identify small molecule agonists of the constitutive androstane receptor (CAR) signaling pathway - cell viability counter screen (AID 1224836); note: series mostly up to about 92 µM; nearly all actives have a fitted effect of over 45% in size
Procedure, shortened: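 Fluorescence from CellTiter-Fluor indicates live cells after 23 h exposure. The human hepatoma line expresses hCAR and a CYP2B6-2.2kb reporter. Incubation medium contains 0.75 uM PK11195 (final).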

[4] = qHTS assay to identify small molecule antagonists of the constitutive androstane receptor (CAR) signaling pathway - cell viability counter screen (AID 1224837); note: series mostly up to about 92 µM; nearly all actives have a fitted effect of over 45% in size
Procedure, shortened: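 Cells are seeded, rested 4 hr at 37 C/5% CO2, dosed with compound (15-point series) and 50 nM CITCO, incubated a further 23 hr, and then CellTiter-Fluor reagent is added before fluorescence is read. The line is HepG2 with stable hCAR and CYP2B6-2.2kb.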

[5] = target: Nuclear receptor subfamily 1 group I member 3 (Homo sapiens) (UniProt Q14994); assay: qHTS assay to identify small molecule antagonists of the constitutive androstane receptor (CAR) signaling pathway (AID 1224838);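 note: HepG2 cells stably expressing hCAR with CYP2B6 luciferase reporter stimulated by CITCO; nearly all actives have a fitted effect of over 40% in size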
Sequence of Nuclear receptor subfamily 1 group I member 3 (Homo sapiens) (Q14994 whole entry, looked up): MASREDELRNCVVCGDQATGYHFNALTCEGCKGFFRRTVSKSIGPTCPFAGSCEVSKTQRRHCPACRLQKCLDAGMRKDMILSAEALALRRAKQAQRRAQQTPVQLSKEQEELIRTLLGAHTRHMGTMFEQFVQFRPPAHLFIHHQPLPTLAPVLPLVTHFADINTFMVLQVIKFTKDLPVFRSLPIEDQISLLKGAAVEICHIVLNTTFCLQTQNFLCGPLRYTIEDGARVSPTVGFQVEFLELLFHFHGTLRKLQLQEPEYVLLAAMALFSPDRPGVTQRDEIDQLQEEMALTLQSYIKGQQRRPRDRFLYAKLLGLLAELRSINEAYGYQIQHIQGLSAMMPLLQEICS
Procedure, shortened: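 Luminescence from a CYP2B6-2.2kb promoter reporter in hCAR-expressing HepG2 cells reflects CAR signaling. Cells received compounds at 15 concentrations and 50 nM CITCO (final), then incubated 24 h at 37 C/5% CO2.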

[6] = target: Nuclear receptor subfamily 1 group I member 3 (Homo sapiens) (UniProt Q14994); assay: qHTS assay to identify small molecule agonists of the constitutive androstane receptor (CAR) signaling pathway (AID 1224839);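 note: HepG2 cells stably carrying human CAR and a CYP2B6 luciferase reporter; series mostly up to about 92 µM; nearly all actives have a fitted effect of over 15% in size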
Procedure, shortened: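 Stable hCAR/CYP2B6-2.2kb HepG2 line in DMEM with 10% FBS; compounds (15 concentrations) and 0.75 uM PK11195 final, 24 h at 37 C/5% CO2, then ONE-Glo luminescence after 30 min.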

[7] = qHTS assay to identify small molecule antagonists of the estrogen related receptor signaling pathway with the pleiotropic PPARgamma coactivator (PGC) from Tox21 10K library - cell viability counter screen (AID 1224840; active = well fitted cell-killing curve with a large enough effect in the repeat runs, not every such curve was filed as active; note: nearly all actives have a fitted effect of over 40% in size)
Procedure, shortened: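 Cell viability is measured by CellTiter-Fluor fluorescence in PGC/ERR cells that receive compounds after a 6-hour attachment period and are then incubated 17.5 hours at 37 C.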

[8] = qHTS assay to identify small molecule agonists of the estrogen related receptor signaling pathway with the pleiotropic PPARgamma coactivator (PGC) from Tox21 10K library (AID 1224842); note: nearly all actives have a fitted effect of over 15% in size
Procedure, shortened: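 PGC/ERR reporter cell line, 2,000 cells per well, incubated 6 h at 37 C before 23 nL compound in DMSO was added. After 18 h at 37 C, One-Glo luminescence read following 30 min at room temperature.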

[9] = qHTS assay to identify small molecule antagonists of the estrogen related receptor signaling pathway with the pleiotropic PPARgamma coactivator (PGC) from Tox21 10K library (AID 1224841; call rule not given here; note: series mostly up to about 92 µM; actives are mostly falling curves and most rising ones were filed inactive; nearly all actives have a fitted effect of over 50% in size)
Procedure, shortened: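 Cells stably carrying the PGC/ERR reporter, seeded at 2,000 per well, received pin-transferred compounds 6 h post-plating. Exposure lasted 18 h at 37 C. Signal: One-Glo luminescence.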

Measured: Potency

CCCC=O
not listed: [9]
inactive: all other assays above

C#CC(C)(O)CC(C)C (configuration not stated)
inactive: all assays above

C=CCn1c(=O)n([C@@H]2O[C@H](CO)[C@@H](O)[C@H]2O)c2nc(N)[nH]c(=O)c21
inactive: [1] | [2] | [3] | [4] | [7]

O=C(O)/C=C/c1ccc(Cn2ccnc2)cc1
inactive: [1] | [2] | [3] | [4] | [7]

COc1ccc(NC(C)=O)cc1
inactive: [1] | [2] | [3] | [4] | [7]

OC/C=C/c1ccccc1
inactive: [1] | [2] | [3] | [4] | [7]

CCCCCCCCCCCCCCCCCC(=O)OCCCCCCCCCCCCCC(C)C
inactive: [1] | [2] | [3] | [4] | [7]

CCCCC=O
inactive: [1] | [2] | [3] | [4] | [7]

Cc1ccccc1C(=O)O
inactive: [1] | [2] | [3] | [4] | [7]
